High-throughput results: PubChem BioAssay, National Center for Advancing Translational Sciences (NCATS)
Most compounds without a hit are left out; they make up all but 19% or so of the library.
TDP1 cell CPT: growth inhibition of DT40 Tdp1-/-;hTDP1 cells with camptothecin (screen for TDP1 inhibitors); chicken DT40 Tdp1-/-;hTDP1 cells + 20 nM CPT, ATP luminescence, 48 h; Potency, µM (titrated, usually from 46.2 µM), inactives show top-dose activity change, negative = growth inhibition, most hits filed as inhibitors; 12% of 420,000 active; AID 686979; note: potency is the fitted concentration of half-maximal effect; nearly all actives have a fitted effect of over 55% in size
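Chicken DT40 Tdp1-/- cells stably complemented with human TDP1 were seeded at 400 cells/well in medium containing 20 nM camptothecin, exposed to pin-transferred compounds, and grown at 37 °C for at least 48 hr. Viability was read as ATP luminescence.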
IL-1B inflam inh: inflammasome signaling inhibition, IL-1 beta readout. THP-1 LPS/ATP IL-1B secretion, AlphaLISA, 16 h; hits give low values. activity change, % at 57.5 µM. 4.7% of 360,000 active; in the data active = activity change below about -50%; inconclusive = mostly about -30% to -49%
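THP-1 cells pretreated 1 hr with compounds (up to 57.5 uM final), then stimulated with LPS (250 ng/mL final) plus ATP (1.25 mM final); secreted IL-1B measured by AlphaLISA after 16 hr, decreased signal indicating inhibition.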
DT40 TDP1 no CPT: qHTS for Inhibitors of human tyrosyl-DNA phosphodiesterase 1 (TDP1): qHTS in cells in absence of CPT. Potency, µM (highest dose often 46.2 µM), inactives show at the highest dose activity change, negative = growth inhibition, actives largely listed as inhibitors. 15% of 420,000 active. DT40 Tdp1-/- hTDP1 cells, no CPT, ATP luminescence, 48 h. AID 686978, 2013; note: potency is the fitted concentration of half-maximal effect; nearly all actives have a fitted effect of over 55% in size
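DT40 Tdp1-/-;hTDP1 cells, no CPT (DMSO vehicle only), 400 cells/well; compounds pin-transferred; ≥48 hr, 37 °C; CellTiter-Glo 30 min RT dark, luminescence read.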
HT1080-NT tox: kills 2HG-producing HT-1080-NT fibrosarcoma cells | HT-1080-NT fibrosarcoma viability, CellTiter-Glo ATP luminescence, 48 h | 1.6% of 360,000 active | Potency, µM (top dose mostly 46.1 µM), without a hit: at the highest dose activity, negative = less viability, most hits filed as cytotoxic;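 note: NT is the 2HG producing partner of a matched IDH1 knockdown line; potency is the fitted concentration of half-maximal effect; 0% = DMSO-treated cells and -100% = media-only wells without cells; nearly all actives have a fitted effect of over 55% in size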
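Luminescent CellTiter-Glo readout after 48 hours of compound exposure at 37 degrees C defined viability of HT-1080-NT cells. Activity was normalized to DMSO wells and cell-free media wells; concentration-response curves were fitted and assigned curve classes.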
HT1080 IDH1KD tx: HT-1080 IDH1 knockdown cell toxicity (counter line). HT-1080 IDH1 knockdown viability, ATP luminescence, 48 h. Potency, µM (doses to about 46.1 µM), inactives show at the top dose activity, negative = toxicity, usual class: cytotoxic. 2% of 360,000 active. AID 686971;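 note: potency is the fitted concentration of half-maximal effect; 0% = DMSO wells and -100% = cell-free medium wells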
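In this qHTS, HT-1080 cells depleted of IDH1 are exposed for 48 h at 37 °C to compound titrations. Toxicity is scored from CellTiter-Glo luminescence, with DMSO as full viability and medium alone as none.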
Active calls of the source: *; i = inactive; ? = inconclusive; . = no result shown; [ ] = another dose, or the depositor's remark. Unless noted, calls come from the whole dose curve; as a rule, active = well fitted curve in the direction sought with a large enough effect; inconclusive = small, poorly fitted or top-dose-only effect, or another doubt; inactive = no such curve, though single readings can be large; an effect the other way counts as inactive or inconclusive. Unless noted, % is set by controls: 0 for no effect and ±100 for the full control effect.

SMILES	TDP1 cell CPT	IL-1B inflam inh	DT40 TDP1 no CPT	HT1080-NT tox	HT1080 IDH1KD tx
OCc1nc2ccccc2n1CCCc1ccccc1	16.4µM*	8.5	?	0.8%	5.6%
COC(=O)C[C@H]1C[C@H]2c3cc(NC(=O)Nc4ccc(F)cc4)ccc3O[C@H]2[C@@H](CO)O1	-19.8%	-11.2	?	1.1%	10.9%
CCCNC(=O)c1ccccc1NC(=O)c1ccc2c(c1)NC(=O)C(C)S2 (stereo not drawn)	10.3µM*	-22.9	6.51µM*	-29.6%	9.2µM*
O=C(CSc1nnc(-c2ccccc2)o1)NC1CCS(=O)(=O)C1 (stereo not drawn)	20.4%	0.4	-8.8%	?	17.1%
O=C1C=C(Nc2cccc3cccnc23)c2ccccc2C1=O	5.8µM*	-77.7*	7.31µM*	?	2.06µM*
COc1ccc2cc(-c3cc(C(=O)OCC(=O)Nc4c(C)n(C)n(-c5ccccc5)c4=O)c4ccccc4n3)ccc2c1	13µM*	0.5	10.3µM*	9.1%	-0.8%
CC1(C(=O)NS(C)(=O)=O)CCN1C(=O)Cc1ccc(-c2ccccc2)cc1 (stereo not drawn)	-10.5%	5.2	-4.0%	?	9.3%
COc1cccc(NS(=O)(=O)c2ccc3c(c2)CCCN3C(=O)C2CCC2)c1	23.1µM*	.	?	.	.
COc1ccc(NC(=S)N(Cc2ccc(N(C)C)cc2)Cc2ccco2)cc1	1.9%	-76.2*	?	-14.1%	-7.2%
CCCCNC(=O)C1(C)CCCCN1C(=O)c1ccc2ccccc2n1 (stereo not drawn)	?	-6.0	?	17.5%	4.9%
Cc1cc(C)cc(N(C(C)C(=O)N2CCCC2)S(C)(=O)=O)c1 (stereo not drawn)	-13.2%	9.4	-4.6%	15.8%	24.2%
CC(C)(C)c1nnc2sc(SCC(=O)c3ccc(Cl)cc3)nn2c1=O	-23.7%	?	?	16.1%	20.2%
COc1nc(N)nc2c1ncn2C1OC(CO)CC1O (stereo not drawn)	1.03µM*	0.0	1.46µM*	2.5%	0.5%
Cc1ccc(NCC(=O)Nc2cccc(F)c2)cc1S(=O)(=O)N1CCCCCC1	?	-74.9*	16.4µM*	?	?
C1=C(CCNc2nnnn2-c2ccccc2)CCCC1	18.4µM*	47.2	?	-18.9%	-22.7%
Cc1cccc(N2CCN(C(=O)c3ccccc3SCC(=O)N3CCCC3)CC2)c1C	9.2µM*	0.0	13µM*	-3.8%	-5.1%
CN(Cc1ccccc1)c1ncnc2[nH]ncc12	?	15.5	-25.4%	-18.0%	-9.3%
COc1cc(C(=O)Nc2ccc(S(=O)(=O)NC(C)(C)C)cc2)cc(OC)c1OC	-27.5%	-8.1	?	0.4%	-15.0%
Cc1ccc(NC(=O)CN2CCN(Cc3ccccc3)CC2)cc1	-10.2%	4.1	-4.3%	-8.2%	4.0%
Cn1nc(C(=O)Nc2ccccc2C#N)c2c1-c1ccccc1SC2	-15.0%	.	21.6%	.	.
CCCCNC(=O)Oc1ccc(C(=O)N2c3ccccc3NC(=O)C2C)cc1 (stereo not drawn)	-20.2%	-8.9	?	19.5%	7.9%
Nc1nc(N)c2ncn(C3C=CC(CO)C3)c2n1 (stereo not drawn)	6.51µM*	16.4	9.2µM*	20.5%	4.0%
Clc1ccccc1CN(Cc1ccccc1)c1ncnc2nc[nH]c12	-9.1%	-84.3*	0.0%	-29.2%	?
O=C(O)c1cccc(Cn2c(Cl)c(/C=N/NC(=O)c3cccc(O)c3)sc2=O)c1	-4.9%	20.8	8.3%	7.3%	2.5%
CCC(C)Nc1nc(-c2cccc(OC)c2O)nc2ccccc12 (stereo not drawn)	?	-73.7*	?	?	?
Fc1ccccc1/C=N/NC(=S)Nc1ccc(Cl)cc1Cl	2.31µM*	42.7	1.84µM*	5.17µM*	3.26µM*
CCCc1ccc(OCC(=O)Nc2sc3c(c2C(=O)OCC)CCC(C(C)(C)C)C3)cc1 (stereo not drawn)	-4.0%	.	-3.4%	.	.
CCCCCC1(C)NC(=S)N(c2ccccc2)N1 (stereo not drawn)	11.8%	12.8	-8.7%	?	?
